Compounds with a hit are over-represented: about 1.6% of the library has one in this group of screens.
SUMO HTRF inh = SUMOylation inhibition; P63279; HTRF SUMOylation assay, SAE1/SAE2 + UBC9, in vitro; inhibition, % at 35 µM; 290,000 compounds, 0.36% hits; AID 2006; in the data active = inhibition above about 50%, passing the limit was not always enough
Target sequence (P63279 whole entry, looked up): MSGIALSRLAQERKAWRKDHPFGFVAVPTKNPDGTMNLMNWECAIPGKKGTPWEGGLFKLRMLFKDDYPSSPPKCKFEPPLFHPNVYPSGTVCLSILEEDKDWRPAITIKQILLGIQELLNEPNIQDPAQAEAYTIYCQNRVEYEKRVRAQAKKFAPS
SIRT5 block = sirtuin-5 (human) deacylase inhibition | Q9NXA8 | Purified SirT5, succinyl-peptide AMC, trypsin-coupled fluorescence | inhibition, % at 15 µM | 330,000 compounds, 1.1% hits | AID 652115; in the data active = inhibition above about 15%
Casp6 inh = caspase-6 (human) enzyme inhibition; P55212; 350,000 compounds, 0.53% hits; inhibition, % at 12.5 µM; AID 686996; purified caspase-6, Z-VEID-R110 cleavage fluorescence;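 active = mean inhibition across replicates at least about 35%, with every replicate also reaching that limit, limit read from the data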;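 note: 0% = median of neutral control wells and 100% = no fluorescence left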
Target sequence (P55212 24-179 limits assumed): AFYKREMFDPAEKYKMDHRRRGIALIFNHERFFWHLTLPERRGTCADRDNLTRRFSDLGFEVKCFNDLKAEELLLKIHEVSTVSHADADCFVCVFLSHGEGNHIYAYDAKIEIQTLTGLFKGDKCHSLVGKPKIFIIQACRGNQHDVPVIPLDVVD
Target sequence (P55212 194-293 limits assumed): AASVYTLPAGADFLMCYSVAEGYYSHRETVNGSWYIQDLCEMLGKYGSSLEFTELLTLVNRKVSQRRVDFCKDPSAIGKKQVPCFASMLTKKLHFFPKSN
NSD2 HMT inh = NSD2 (human) methyltransferase inhibition | AID 743445 | NSD2 peptide methylation, AlphaScreen, 120 min | 310,000 compounds, 0.54% hits | inhibition, % at 12.5 µM | O96028; in the data active = inhibition above about 50%
Numbers without * were called inactive; ? = inconclusive; · = no result shown; ! = not confirmed by another sample.

SMILES | SUMO HTRF inh | SIRT5 block | Casp6 inh | NSD2 HMT inh
C[C@H]1CN([C@@H](C)CO)C(=O)c2cc(NC(=O)CCCCCC(=O)Nc3ccccc3N)ccc2O[C@@H]1CN(C)S(=O)(=O)c1ccc(F)cc1 | · | · | 0 | ·
COc1cccc(S(=O)(=O)N(C)C[C@H]2Oc3cc(C4=CCCCC4)ccc3S(=O)(=O)N([C@@H](C)CO)C[C@@H]2C)c1 | · | -1 | 0 | ·
CC(C)NC(=O)Nc1ccc2c(c1)C(=O)N([C@H](C)CO)C[C@@H](C)[C@H](CN(C)Cc1ccncc1)OCCCC[C@@H](C)O2 | · | -2 | -3 | ·
COc1ccc(Nc2c3c(nc4ccc(C)cc24)CCC3)cc1 | 6 | 25* | · | 7
CC(C)(C)c1ccc(C(=O)NCCC(=O)NCc2ccc(F)cc2)cc1 | · | 15* | -2 | 0
Cc1ccc2nc(NC3=NC(CC(=O)O)C(=O)N3)nc(C)c2c1 (configuration not stated) | 11 | 44* | 1 | -1
O=C(Nc1cccc2ccccc12)c1ccc([N+](=O)[O-])cc1 | 4 | -4 | -1 | -3
O=C(CC(C(=O)O)c1c[nH]c2ccccc12)c1ccccc1 (configuration not stated) | 1 | 17* | -4 | 29
O=c1[nH]c(Nc2ccccn2)cc2ccccc12 | · | 2 | 90* | ·
CCOC(=O)N(C)C[C@H]1OCc2cn(nn2)CCCC(=O)N([C@H](C)CO)C[C@H]1C | · | 17* | -2 | ·
CNC[C@@H]1Oc2ncc(-c3ccc(OC)cc3)cc2C(=O)N([C@H](C)CO)C[C@@H]1C | · | 2 | -6 | ·
N#C/C(=C\c1cn(Cc2ccccc2)c2ccccc12)C(=O)NCc1ccco1 | 48 | -3 | 2 | -1
COc1ccc(NC(=O)Nc2ccc3c(c2)C(=O)N([C@H](C)CO)C[C@@H](C)[C@H](CN(C)S(=O)(=O)c2ccc(F)cc2)OCCCC[C@@H](C)O3)cc1 | · | 6 | 0 | ·
COc1cc(N)c2ncccc2c1OC | · | -1 | 9 | 14
O=C(Cc1ccncc1)N1C[C@@H]2N[C@H](C1)C2c1ccc(-c2ccncc2)cc1 (some centres not stated) | · | 1 | 0 | ·
CC1CCC2(CC1)NC(=O)N(CC(=O)Nc1sc3c(c1C(N)=O)CCC3)C2=O (configuration not stated) | 36 | 7 | 42* | 2
CO/N=C/c1ccc(Oc2ccc([N+](=O)[O-])cc2[N+](=O)[O-])c(OC)c1 | 7 | · | · | 7
O=C(Nc1cccc(Cl)c1)N[C@@H]1CC[C@H](CCn2cc(Cc3ccccc3)nn2)O[C@H]1CO | · | 2 | 0 | ·
C[C@@H]1CN([C@@H](C)CO)C(=O)Cc2cc(NC(=O)CCC(F)(F)F)ccc2O[C@H]1CN(C)Cc1ccc(Oc2ccccc2)cc1 | · | 22* | · | ·
O=C(COC(=O)CC1CC2CCC1C2)NCc1ccccc1 (configuration not stated) | · | 35* | -4 | 0
CCOC(=O)N1CCN(c2ccc(C(=O)CC)cc2F)CC1 | 0 | · | · | -1
COc1ccccc1CNC(=O)C[C@@H]1C[C@@H]2c3cc(NS(C)(=O)=O)ccc3O[C@@H]2[C@H](CO)O1 | · | -6 | 3 | ·
COc1ccc(-c2c(C(F)(F)F)[nH]n3c(=O)cc(-c4ccccc4)nc23)cc1 | 51* | 0 | -1 | ·
NS(=O)(=O)c1ccc(N=Nc2ccc(O)c3ncccc23)cc1 | -48 | 3 | 51* | 5
O=C(C[C@@H]1C=C[C@H](NC(=O)c2ccccn2)[C@@H](CO)O1)NCc1cc(F)cc(F)c1 | · | -4 | 1 | ·
SMILES | SUMO HTRF inh | SIRT5 block | Casp6 inh | NSD2 HMT inh
C[C@@H]1CN([C@H](C)CO)C(=O)c2cc(NC(=O)Nc3ccc(F)cc3)ccc2O[C@H]1CN(C)Cc1ccc(C(F)(F)F)cc1 | · | 7 | -1 | ·
CCOc1ccc(CNC(=O)CCCC(=O)n2ncc3cc(C)ccc32)cc1 | 10 | 15* | -1 | ·
CCC(=O)N(C)C[C@H]1Oc2ncc(C#CC3(O)CCCC3)cc2C(=O)N([C@@H](C)CO)C[C@H]1C | · | -2.7* | -3 | ·
COc1cc(/C=C(/C#N)c2nc3ccccc3[nH]2)ccc1OCc1ccc(C(=O)O)o1 | 11 | 18* | 24 | ·
CC1(C)CC(=O)c2c(-c3cccnc3)n[nH]c2C1 | 12 | 15* | 5 | -2
Cc1ccccc1N1C(=O)C2ON(c3ccccc3)C(c3ccco3)C2C1=O (configuration not stated) | 8 | 23* | 1 | -1
CN1CCN(S(=O)(=O)c2cccc(C(=O)N3CCN(c4ccccc4)CC3)c2)CC1 | · | 17* | 4 | -1
CO[C@H]1CC[C@H]2CCN(C)C(=O)[C@@H](C)[C@H](OC)CN(C)C(=O)c3cc(C#N)ccc3OC[C@@H]1O2 | · | 16* | -71 | ·
CCCC#Cc1ccc2c(c1)O[C@H](CN(C)Cc1ccccc1)[C@@H](C)CN([C@H](C)CO)S2(=O)=O | · | 20* | · | ·
Cc1ccc(N2C(=O)c3ccccc3C2C(=O)c2ccc(O)cc2O)cc1 (configuration not stated) | 40 | 13 | 74* | 1
C[C@@H]1CN([C@@H](C)CO)S(=O)(=O)c2ccc(/C=C/c3ccccc3)cc2O[C@H]1CN(C)Cc1ccc(C(=O)O)cc1 | · | ? | 2 | ·
COc1cc(Cl)c(C)cc1NC(=O)CSc1nnc(CCC(=O)O)c(=O)[nH]1 | 2 | 22* | 10 | -3
Cc1ncoc1C(=O)Nc1cccc(Cl)c1 | 28 | -3 | 4 | 1
C[C@@H]1CN([C@@H](C)CO)C(=O)c2cc(/C=C/c3ccccc3)cnc2O[C@H]1CN(C)C(=O)c1ccc(F)cc1 | · | -9 | -3 | ·
OCCOCCn1c(C(CO)Nc2nc(-c3ccc(Cl)cc3)cs2)nc2ccccc21 (configuration not stated) | · | · | 8 | ·
COc1cccc2c1C(=O)C=C(C)C2=O | 19 | -7 | 3 | 8
COc1cc2c(cc1OC)C(C)=NC1(CCCCC1)C2 | 59* | · | 0 | 0
C#Cc1ccc([C@H]2C=C(C(=O)NCc3ccccc3)O[C@@H](OCC)[C@@H]2CCCO)cc1 | -5 | 21*! | -3 | ·
C[C@@H]1CN([C@@H](C)CO)C(=O)c2c(c3ccccc3n2C)-c2ccccc2CO[C@@H]1CN(C)Cc1cccc2c1OCCCO2 | · | 25* | 1 | ·
COc1ccc(S(=O)(=O)N(C)C[C@@H]2Oc3ccc(NC(=O)CCC(F)(F)F)cc3C(=O)N([C@H](C)CO)C[C@H]2C)cc1 | · | 34* | -2 | ·
O=Cc1cccc(OC(=O)/C=C/c2ccco2)c1 | 47 | 2 | 87* | 2
COc1ccc2c(c1)c(=O)oc1c(C)c(OC(C)C(=O)N[C@@H](Cc3c[nH]c4ccc(O)cc34)C(=O)O)ccc12 (some centres not stated) | 24 | 3 | 39* | ·
O=c1c2c([N+](=O)[O-])cc([N+](=O)[O-])cc2sn1Cc1ccccc1 | 6 | 20* | 1 | ·
CCCCn1c(SCC(=O)N2CCCC2)nc2c1c(=O)n(C)c(=O)n2C | -8 | · | · | 0
CN1C(=O)c2cc(NC(=O)c3ccccc3F)ccc2OC[C@H]2O[C@H](CC(=O)NCc3ccc4c(c3)OCO4)CC[C@H]21 | · | 0 | 3 | ·
C/C=C/c1ccc2c(c1)O[C@H](CN(C)C(=O)c1ccc3c(c1)OCO3)[C@H](C)CN([C@H](C)CO)S2(=O)=O | · | 5 | 3 | ·
COc1ccccc1CNC(=O)c1oc2ccccc2c1C | 0 | -3 | 2 | -3
